This note sets out measurements from PubChem BioAssay AID602360 (National Center for Advancing Translational Sciences (NCATS), 2012).

Records with an inconclusive call do not appear. A number with no mark means an inactive call. The source made the active and inactive calls. Calls follow the shape of the dose curve; as a rule, active = well fitted curve in the direction sought with a large enough effect; inconclusive = small, poorly fitted or top-dose-only effect, or another doubt; inactive = no such curve, though single readings can be large or run the other way.

The assay has as its target Holo-[acyl-carrier-protein] synthase (Bacillus subtilis (strain 168)) (UniProt P96618). Kind of assay: qHTS Assay for Inhibitors of Bacillus subtilis AcpS phosphopantetheinyl transferase (PPTase): SAR. Conditions: purified B. subtilis AcpS enzyme; Potency: PPTase activity; series mostly up to 57.1 µM; activity change, negative = inhibition: at the top concentration. An excerpt:
The covalent attachment of a phosphopantetheinyl (4'-PP) arm to a variety of synthases and other proteins is a key posttranslational protein modification. The 4'-PP is installed on the proteins post-translationally from coenzyme A (CoA) on a conserved serine residue by action of phosphopantetheinyl transferase (PPTase) enzymes. Phosphopantetheinylation is essential for synthase activity, and removal of the PPTase gene precludes natural product synthesis in microorganisms, or in the case of fatty acid biosynthesis, renders the organism unviable. PPTase enzymes belong to a distinct structural superfamily. Within bacteria, these enzymes are grouped into two classes based upon primary structure, the AcpS-Type and Sfp-Type PPTases.
Sfp-type PPTases, corresponding to an activator of surfactin production in Bacillus subtilis, are responsible for modifying type I polyketide and nonribosomal peptide synthases of prokaryotes. Sfp-type PPTases are responsible for the activation of a variety of pathogen-associated virulence factors. Among these compounds are toxins such as mycolactone from Mycobacterium ulcerans, siderophores such as vibriobactin from Vibrio cholerae or mycobactin from Mycobacterium tuberculosis, as well as the mycolic acids which form the waxy cell wall of Mycobacteria. The biosyntheses of these natural products are considered attractive targets for drug design.
In search of small molecule Sfp-PPTase inhibitors, a fluorescence quenching assay was developed for detection of Bacillus subtilis Sfp-PPTase enzymatic activity in a miniaturized high-throughput format. The consensus ybbr acceptor peptide […] was N-terminally labeled with Black Hole Quencher-2 (BHQ-2) and used in combination with rhodamine-labeled coenzyme A as a co-substrate.
This project seeks to identify Sfp-PPTase inhibitors. This assay sought to determine the activity of these compounds with holo-acyl carrier protein synthase (AcpS) from E. coli, the canonical representative of the AcpS-PPTase subgrouping (vide supra). The evaluation utilized the qHTS assay format, with the only change being direct substitution of the enzyme.
NIH Chemical Genomics Center [NCGC]
NIH Molecular Libraries Probe Centers Network [MLPCN]
Assay Submitter (PI): Michale Burkart, University of California, San Diego
The assay was performed in a buffer consisting of 50mM HEPES-Na pH 7.6, 10mM MgCl2, 0.01% Nonidet P-40, and 0.01% BSA. Reagents (3 uL) were dispensed into a 1536-well black solid bottom plate (100 nM AcpS PPTase incolumns 1, 2, 5 through 48; buffer sans enzyme in columns 3 &4). DMSO solution of test articles (23 nL) were transferred via Kalypsys pintool equipped with 1,536-pin array. Following a room temperature incubation (15 min), enzyme reactions were initiated by the addition of substrate (1 uL , final concentration in the plte for rhodamine-CoA and BHQ-2-YbbR 5 uM and 12.5 uM, respectively). The plate was then centrifuged (15 s, 1000 rpm), and the fluorescence intensity recorded on a ViewLux High-throughput CCD imager (Perkin-Elmer, 525 nm excitation and 598 nm emission). The plate was then incubated at room temperature (30 min), after which a second read on the ViewLux was recorded. The fluorescence intensity difference over the 30-minute period was used to calculate the respective reaction rate for each well.
Turning to `Cc1cc(C)nc(NC(=S)N2CCN(c3ccc([N+](=O)[O-])cc3Cl)CC2)c1`, the Potency is 6.46 µM (active). As for `Cc1cc(C)nc(NC(=S)N2CCN(c3ncccc3C#N)CC2)c1`, the “activity change, negative = inhibition” value was -7.03%. Still for that read-out and setting: for `Cc1ccnc(NC(=S)N[C@@H]2CCN(c3cccc(C(F)(F)F)c3)C2)c1` the value was -1.64%; for `Cc1ccnc(NC(=S)Nc2cccc(C(F)(F)F)c2)c1`, -5.9%. Consider `Cc1ccnc(NC(=S)N2CCN(c3cc(C(F)(F)F)cc(C(F)(F)F)c3)CC2)c1`, for which the Potency is 4.57 µM (active). Turning to `Cc1ccnc(NC(=S)N2CCCc3ccc(C(F)(F)F)cc32)c1`, the “activity change, negative = inhibition” value was 1.85%. Take `FC(F)(F)c1cc(N2CCN(C(=S)Nc3cc(Cl)ccn3)CC2)cc(C(F)(F)F)c1`: the “activity change, negative = inhibition” value was 10.1%. Still for that read-out and setting: for `Cc1ccnc(N=C(N)N2CCN(c3cccc(C(F)(F)F)c3)CC2)c1` the value was 15.1%; for `COc1cccc(NC(=S)N2CCN(c3cc(Cl)cc(Cl)c3)CC2)n1`, 8.03%; for `CSC(Cc1ccc(Cl)cc1)C(=O)Nc1ccc(Cl)cc1C(=O)O` (configuration not stated), 1.84%. The same measure, in the same setting: for `CC(Cc1ccccc1)C(=O)Nc1ccc(Cl)cc1C(=O)O` (configuration not stated) the value was -11.5%. As for `Cc1nc(CN(C)c2ncnc3ccc(-c4ccc5[nH]ncc5c4)cc23)cs1`, the “activity change, negative = inhibition” value is 55.2%.
